# Bioassay records as filed in PubChem.
# Sampled rows, rich in hits. Any-hit rate of the full collection: about 11%.
# HEK cytotox: kills HEK 293 cells; HEK 293 viability, ATP luminescence (CellTiter-Glo), 48-72 h; AID 1345083; 6.6% of 94,000 active; Potency, µM (highest dose often 115 µM), for inactives: at the top dose activity change, negative = cytotoxicity, usual class: inhibitors; further: nearly all actives have a fitted effect of over 60% in size
#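 HEK 293 cells at 250 cells/well were exposed to compounds by pintool transfer for 48 or 72 hr at 37 degree Celsius, 5% CO2. Viability was read as ATP-coupled luminescence with CellTiter-Glo after 10 min at room temperature.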
# Luciferase inh: Photinus pyralis luciferase inhibition; Potency, µM (doses to about 115 µM), usual class: inhibitors; purified P. pyralis luciferase, luminescence, biochemical; 2.5% of 76,000 active; further: nearly all actives have a fitted effect of over 65% in size
#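 Purified 10nM P. pyralis luciferase with 10uM D-luciferin and 10uM ATP in 50mM Tris acetate pH 7.5, 10mM Mg acetate, 0.01% Tween-20, 0.05% BSA. qHTS titration; luminescence read by CCD imager.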
# NIH3T3 tox: kills NIH 3T3 cells; NIH 3T3 viability, CellTiter-Glo ATP luminescence, 48-72 h; Potency, µM (highest dose often 96.7 µM), inactives show at the highest dose activity change, negative = cytotoxicity, most hits filed as inhibitors; 4.3% of 94,000 active; AID 1345082; further: nearly all actives have a fitted effect of over 55% in size
#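 Cytotoxicity was measured by CellTiter-Glo ATP luminescence after 48 or 72 h compound exposure at 37 °C. Mouse NIH 3T3 fibroblasts were seeded at 400 cells/well and dosed by 23 nL pin transfer.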
# hNpr1 antagonist: human Npr1 receptor antagonism; 1.6% of 76,000 active; P16066; HEK293 hNpr1 GloSensor cGMP, ANP-stimulated luminescence; Potency, µM (doses to about 46.3 µM), inactives show at the highest dose activity change, negative = inhibition, actives largely listed as inhibitors; AID 1347048; calls by dose curve; further: nearly all actives have a fitted effect of over 60% in size
# Target sequence (P16066 whole entry, looked up): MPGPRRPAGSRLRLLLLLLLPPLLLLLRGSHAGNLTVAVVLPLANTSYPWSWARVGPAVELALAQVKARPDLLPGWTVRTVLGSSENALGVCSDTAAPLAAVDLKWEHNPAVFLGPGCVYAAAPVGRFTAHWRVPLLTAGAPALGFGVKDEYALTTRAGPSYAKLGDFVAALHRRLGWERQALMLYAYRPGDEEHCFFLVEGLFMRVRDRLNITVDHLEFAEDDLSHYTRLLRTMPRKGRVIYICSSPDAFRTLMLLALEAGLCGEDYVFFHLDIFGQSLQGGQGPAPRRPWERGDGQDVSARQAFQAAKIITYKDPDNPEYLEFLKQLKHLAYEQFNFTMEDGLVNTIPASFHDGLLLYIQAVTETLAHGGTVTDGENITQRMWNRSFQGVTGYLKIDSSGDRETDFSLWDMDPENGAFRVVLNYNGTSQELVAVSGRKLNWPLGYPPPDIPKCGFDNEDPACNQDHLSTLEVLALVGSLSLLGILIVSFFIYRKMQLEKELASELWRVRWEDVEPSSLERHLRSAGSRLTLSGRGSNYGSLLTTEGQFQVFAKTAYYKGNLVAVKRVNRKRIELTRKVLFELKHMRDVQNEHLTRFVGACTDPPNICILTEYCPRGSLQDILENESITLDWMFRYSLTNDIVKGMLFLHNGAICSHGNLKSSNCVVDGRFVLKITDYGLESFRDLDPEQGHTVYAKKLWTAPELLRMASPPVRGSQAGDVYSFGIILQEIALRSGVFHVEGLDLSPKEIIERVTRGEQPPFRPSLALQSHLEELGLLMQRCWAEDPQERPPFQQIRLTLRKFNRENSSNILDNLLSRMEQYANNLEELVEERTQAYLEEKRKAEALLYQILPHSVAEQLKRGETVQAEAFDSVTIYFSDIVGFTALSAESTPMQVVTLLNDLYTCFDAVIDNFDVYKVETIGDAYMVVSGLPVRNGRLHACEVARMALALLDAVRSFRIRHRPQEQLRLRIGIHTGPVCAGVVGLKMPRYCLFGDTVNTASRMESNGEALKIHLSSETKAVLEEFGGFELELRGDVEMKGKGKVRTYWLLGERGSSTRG
#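 Compound pre-incubated 30 min at room temperature on GloSensor-loaded HEK293 cells stably carrying hNpr1 and the pGS-40F cGMP biosensor. Stimulation uses hNppA at 0.1 nM final; luminescence is taken at baseline and 20 min post-agonist.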
# Active calls of the source: *; i = inactive; u = inconclusive; x = not tested or not shown; ! = not confirmed by another sample; [ ] = remark or other dose. Unless noted, the call rests on the fitted dose curve; in most records, active means well fitted curve in the direction sought with a large enough effect; inconclusive means small, poorly fitted or top-dose-only effect, or another doubt; inactive means no such curve, though single readings can be large; an effect the other way counts as inactive or inconclusive. On the % scale 0 is the no-effect control and ±100 the full control effect; potency means the concentration at half of the fitted maximal effect.
SMILES,HEK cytotox,Luciferase inh,NIH3T3 tox,hNpr1 antagonist
C#CCNC(=O)C1CCCCN1Cc1ccc(-c2ccsc2)cc1 (centres undefined),40µM*,x,-39%,x
CC(C)Oc1cccc2c1c(NC(=O)C1CCCO1)nn2Cc1ccccc1 (centres undefined),45µM*,i,u,4%
COc1cccc(CC(=O)N2CCCN(c3cc(-c4ccccc4)[nH]n3)CC2)c1,35µM*,i,u,-18%
COc1ccccc1CCC(=O)N1CCCN(c2cc(-c3ccc(Cl)cc3)[nH]n2)CC1,u,i,35µM*,-26%
O=C(CCc1ccccc1)N1CC(Oc2ccc(-c3nc(-c4ccccc4)no3)cc2)C1,u,u,-18%,u
Cc1nn2c(c1-c1ccccc1N1CCCC1)N(C(=O)C(C)C)CCC2,35µM*,i,u,6%[70.6 µM]
CC#CCn1cc2c3c(cccc31)[C@H](CC(C)C)N[C@H](C(=O)NCCOC)C2,u,i,u,-11%[70.6 µM]
O=C(N1CCC(Cc2noc(-c3ccc(F)cc3)n2)C1)C1(c2ccccc2)CC1 (centres undefined),40µM*,x,u,x
Cc1cc2nc(CO[C@H]3CN(Cc4ccc(S(C)(=O)=O)cc4)C[C@H]3F)[nH]c2cc1C,u,56µM*,-21%[174 µM],-19%[70.6 µM]
COc1ccc(CN2Cc3[nH]nc(-c4cccnc4OC)c3CC2=O)cc1,71µM*,i,u,1%[70.6 µM]
CSc1ccc2cc(CN3CCCC(O)C3)c(-c3ccc(Cl)cc3)nc2c1 (centres undefined),u,i,u,-3%
COc1ccc(F)cc1-c1cccc(C(=O)NCC(=O)NCCc2ccccc2)c1,u,x,-27%,x
COCCN1CCN(C[C@@H]2C=C(C)[C@H](Cc3nnc(C)o3)C[C@H]2C(C)C)CC1,89µM*,i,u,-3%[70.6 µM]
O=C(NCc1cccs1)c1csc(N2CCN(c3ccc(F)cc3)CC2)n1,32µM*,i,u,u
CC1(c2ccccc2)N(Cc2ncccn2)C(=O)OC12CCN(C(=O)Cc1ccc(Cl)cc1)CC2 (centres undefined),-12%,i,u,7%
CCOc1cc(CN(C)C(=O)c2cc(C)sc2NC(=O)C(C)(C)C)ccc1OC,u,i,-11%,1%
CN(C)C(=O)N1CCC(C(=O)N2CCC(N3Cc4cccn4C3=O)CC2)CC1,-4%,x,-14%,x
COc1ccc(Nc2cnc3ccc(-c4ccc(OC)nc4)nn23)cn1,u,i,u,2%[70.6 µM]
Cc1cccc(CC(=O)N2CCCN(c3cc(-c4ccc(Cl)cc4)[nH]n3)CC2)c1,u,i,40µM*,u
Cc1ccc2nc(CO[C@H]3CN(Cc4ccc(Cl)cc4)C[C@H]3F)[nH]c2c1,89µM*,i,u,u
Cc1ccc(-c2cc3c(=O)n(CCNC(=O)c4cc(F)ccc4F)ccn3n2)c(C)c1,-10%,u,-19%,-20%
COCCN(C)C(=O)C(C)(C)Oc1nn(Cc2cccc(Cl)c2)c2ccccc12,89µM*,i,79µM*,-22%[70.6 µM]
COC[C@@H]1CN(Cc2ccc(OC)c(OC)c2)C[C@H]1c1ccncc1,u,i,-29%,0%
O=C(C1CCCC1)N1CC2(CCN(CC3CC3)C2)Cc2ccccc21 (centres undefined),25µM*,x,45µM*,x
O=C(c1ccc(Cl)nc1)N1CCC(C(=O)N2CCC(c3nc4ccncc4[nH]3)C2)CC1 (centres undefined),i,x,-11%,x
SMILES,HEK cytotox,Luciferase inh,NIH3T3 tox,hNpr1 antagonist
O=C(c1cc2n(n1)CC(c1ccc(Cl)cc1)OC2)N1CCN(c2ccc(F)cc2)CC1 (centres undefined),40µM*,i,u,u
COc1ccccc1C(=O)Nc1ccc2ncnc(N3CCCCC3)c2c1,40µM*,i,u,u
CNC(=O)c1cc(C)nc2onc(C3CCCN3C(=O)c3cccnc3)c12 (centres undefined),i,x,1%,x
O=C(c1ccc(C(F)(F)F)cc1)N1CC2(Cc3ccccc3NC2=O)C1,u,x,-11%,x
CCn1cc(S(=O)(=O)N2CCC[C@H](n3c(=O)n(CC4CC4)c4cccnc43)C2)cn1,40µM*,i,-24%,5%
COc1ccc(CN2CCC3(CC2)OC(=O)N(Cc2ccccc2C#N)C3(C)c2ccccc2)cc1O (centres undefined),45µM*,i,u,-19%
O=C(NCCc1ccc(Cl)cc1)c1nc(-c2ccc(Cl)nc2)c2ccccn12,u,x,-20%,x
COc1ccc(-n2nc(C3CCN(Cc4ccc(C(F)(F)F)cc4)CC3)[nH]c2=O)cc1,32µM*!,i,u,u
CC(=O)N1CC2(CCCN(Cc3ccc(Cl)cc3)C2)Cc2ccccc21 (centres undefined),u,x,-19%,x
Cc1ccc(C(=O)N2CCN(Cc3ccccc3-c3ccc(C)c(Cl)c3)CC2)cc1,40µM*,x,u,x
CCc1[nH]c2ccc(CNC(=O)Cc3cnc4c(C)cccn34)cc2c1C,u,u,u,7.1µM*
O=C(COc1ccccc1)N1CCc2c(n(Cc3cccnc3)n(CCc3ccccc3)c2=O)C1,-32%,i,35µM*,-5%
COc1ccccc1-c1cccc(CN2CCCC(C(=O)NCc3cccc(Cl)c3)C2)c1 (centres undefined),14µM*,x,32µM*,x
Cc1cc2cc(C(=O)N3CCN(c4nc5ccccc5s4)CC3)ccc2o1,u,i,-4%,u
CC1=C[C@@H](CNC(=O)c2ccccc2)[C@H](C(C)C)C[C@H]1CC(=O)N1CCOCC1,-11%[172 µM],i,-2%[138 µM],3%[70.6 µM]
CO[C@H]1CN(C2CCN(C(=O)Cn3cc(C)cn3)CC2)[C@H]1c1cccnc1,i,x,-4%,x
Cc1cc(C)c(CNC(=O)c2cc(-c3ccccc3)cc3c2OCCN3C(C)C)c(=O)[nH]1,32µM*,i,22µM*,-9%[70.6 µM]
CO[C@H]1CN(C2CCN(S(=O)(=O)c3ccc(C#N)cc3)CC2)[C@H]1c1cccnc1,u,x,-23%,x
O=c1n(CCN2CCCC(N[S+](=O)([O-])c3cccs3)C2)nc2n1CCCC2 (centres undefined),1%,x,-22%,x
COc1cccc(CN(C)Cc2ccc(C)o2)c1O,-24%,i,2%,-2%
O=C(NCc1ccncc1)c1nc2c(o1)CCN(Cc1ccccc1F)CC2,u,i,-26%[138 µM],u
CC(C)(C)CN1CCOC[C@H]1c1ncc(-c2ccc(Cl)cc2)[nH]1,79µM*,i,89µM*,-18%[70.6 µM]
O=C1[C@@H]2C[C@@H](CN2Cc2ccc(F)cc2)Oc2ccccc2N1CC1CC1,u,i,u,-5%[70.6 µM]
O=C(NCc1ccc(F)cc1)c1cnc2n[nH]c(-c3ccccc3)c2n1,u,i,50µM*,-26%[70.6 µM]
